# Data as given in PubChem BioAssay.
# Values joined by “and” are separate entries in the source; they are usually repeats but may differ in a detail not shown here. Equal entries are not always repeated. Records with an inconclusive call do not appear. For some of these results: Entries with a potency or affinity are not part of this list. Active and inactive are the calls of the source. Unless noted, how the calls were made is not given here.
# What was measured:
# [1] = blockers of polyQ-driven CASP3 activation – cell-based (AID 1583); conditions: polyglutamine-induced caspase-3 activation, cell assay; stronger effect = higher value;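 tested at 10 µM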
# [2] = yeast 75Q aggregation reduction – 75Q-TubU reporter (AID 1593); conditions: Yeast 75Q polyglutamine aggregation reporter
# [3] = restoration of touch response, mutant HTT neurons – whole organism, C. elegans mechanosensory neurons, N-terminal huntingtin (AID 1599); conditions: C. elegans polyQ-huntingtin mechanosensory neurons, stronger effect = higher value
# [4] = blockers of cytochrome c efflux from mitochondria – biochemical, purified mitochondria (AID 1603); conditions: stronger effect = lower value;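 further: mouse liver mitochondria challenged with calcium chloride; signal normalized to the plate average as 100%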
# [5] = polyglutamine aggregate formation blockers (AID 1604); conditions: polyglutamine-induced protein aggregation inhibition assay; stronger effect = higher value; tested at 2.5 µM
# [6] = glutamate transport activators, MN-1 cells, MN-1 cell line (AID 1612); conditions: MN-1 motor neuron cells, stronger effect = higher value;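 further: tested at 1 µM final; 0% = mean of DMSO vehicle wells on each plate; positive means more glutamate uptake than control and negative means less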
# [7] = GFP-Q80 aggregate reduction, neuronal-like cells, cell-based, NGF-treated PC12, GFPQ80 (AID 1614); conditions: PC12 NGF-treated GFP-polyQ80 inclusion reduction;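 further: lower means fewer inclusions and 0 means no inclusions at all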
# [8] = 75Q-TubH aggregate inhibition, S. cerevisiae, yeast (AID 1616); conditions: S. cerevisiae 75Q-TubH polyglutamine aggregation suppression; stronger effect = higher value
# [9] = compounds altering circadian rhythm period length – cell-based, LOPAC library, luminescence reporter (AID 2774); conditions: circadian reporter cells, at 7 µM, actives lie on both sides;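 further: values are relative to mean of DMSO wells on each plate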
# [10] = test system: Hepatitis C virus NS3 helicase; assay: blockers of NS3h binding to ssDNA – biochemical, fluorescence polarization, LOPAC1280 library, primary screen (AID 687035; in the data active means inhibition above about 37%); conditions: Purified HCV NS3 helicase, Cy5-dT15 ssDNA binding fluorescence polarization; stronger effect = higher value; concentration not given here
# [11] = compounds altering Cy5-DNA-NS3h complex signal – biochemical, LOPAC1280, artefact control for HCV NS3 helicase inhibitor project (AID 687037); conditions: Cy5-DNA-NS3h complex fluorescence interference counterscreen
# [12] = target: 6-phosphogluconate dehydrogenase, decarboxylating (Homo sapiens) (UniProt P52209); assay: inhibition of human phosphogluconate dehydrogenase – biochemical, recombinant enzyme, NADPH absorbance, primary screen (AID 1159550;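 active means at least 20% inhibition of 6-phosphogluconate dehydrogenase activity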); conditions: recombinant 6PGD, NADPH absorbance 341 nm; at 10 µM; stronger effect = higher value
# 6-phosphogluconate dehydrogenase, decarboxylating (Homo sapiens), sequence (P52209 whole entry, looked up): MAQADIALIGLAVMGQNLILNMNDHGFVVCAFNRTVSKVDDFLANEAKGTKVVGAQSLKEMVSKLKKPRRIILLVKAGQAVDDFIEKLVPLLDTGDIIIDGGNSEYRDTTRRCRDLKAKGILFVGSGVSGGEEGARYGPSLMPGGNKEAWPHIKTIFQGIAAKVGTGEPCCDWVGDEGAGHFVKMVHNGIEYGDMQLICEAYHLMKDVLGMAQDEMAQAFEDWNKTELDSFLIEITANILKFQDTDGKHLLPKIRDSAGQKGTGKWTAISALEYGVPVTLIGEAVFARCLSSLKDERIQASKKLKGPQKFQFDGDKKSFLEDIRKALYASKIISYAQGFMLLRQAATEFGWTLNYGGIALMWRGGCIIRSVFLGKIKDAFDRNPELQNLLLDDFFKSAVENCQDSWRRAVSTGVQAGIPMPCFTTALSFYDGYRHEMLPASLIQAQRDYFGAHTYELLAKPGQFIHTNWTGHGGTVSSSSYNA
# [13] = viability loss with induced miR-34 in A549 – imaging, A549 dox-inducible miR-34, nuclei and caspase counts, primary screen (AID 1347080;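 active means compounds whose cell count with miR-34 switched on is under 0.7 times the count with it off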); conditions: A549 miR-34 inducible, Hoechst nuclei count, 48 h
# [14] = blockers of cellular phospholipid synthesis – cell-based, LOPAC library, screen 4, primary screen (AID 1347384); conditions: animal cells, phospholipid biosynthesis inhibition screen; at 10 µM
# [15] = target: NAD(+) hydrolase SARM1 (Homo sapiens) (UniProt Q6SZW1); assay: blocking NAD cleavage by SARM1 SAM-TIR – cell lysate, NAD-Glo luminescence (AID 1508614;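 active means compound whose remaining NAD level is above about 45 nM, limit read from the data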); conditions: SAM-TIR HEK293T lysate NADase, at 1 µM, stronger effect = higher value
# NAD(+) hydrolase SARM1 (Homo sapiens), sequence (Q6SZW1 whole entry, looked up, the tested form may be a part): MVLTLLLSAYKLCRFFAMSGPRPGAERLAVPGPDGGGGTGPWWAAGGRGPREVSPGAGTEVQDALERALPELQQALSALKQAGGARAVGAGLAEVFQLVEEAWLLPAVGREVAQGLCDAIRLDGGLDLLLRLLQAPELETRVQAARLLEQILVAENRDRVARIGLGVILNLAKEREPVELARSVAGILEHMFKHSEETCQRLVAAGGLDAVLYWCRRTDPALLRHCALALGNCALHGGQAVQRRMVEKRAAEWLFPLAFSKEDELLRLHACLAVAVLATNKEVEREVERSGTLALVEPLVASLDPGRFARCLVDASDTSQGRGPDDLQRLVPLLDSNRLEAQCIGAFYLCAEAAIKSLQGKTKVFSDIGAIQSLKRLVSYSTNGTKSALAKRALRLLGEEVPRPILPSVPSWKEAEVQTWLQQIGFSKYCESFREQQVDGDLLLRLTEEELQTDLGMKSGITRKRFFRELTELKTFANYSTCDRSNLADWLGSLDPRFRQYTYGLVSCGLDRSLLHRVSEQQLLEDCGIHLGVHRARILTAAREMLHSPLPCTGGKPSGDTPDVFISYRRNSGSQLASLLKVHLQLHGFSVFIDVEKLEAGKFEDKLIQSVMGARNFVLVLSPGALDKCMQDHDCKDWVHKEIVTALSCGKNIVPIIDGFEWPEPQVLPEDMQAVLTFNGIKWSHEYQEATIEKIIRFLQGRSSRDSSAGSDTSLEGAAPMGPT
# [16] = target: Mitogen-activated protein kinase 7 (Homo sapiens) (UniProt Q13164); assay: Gal4-ERK5 driven luciferase induction – cell-based, HTS, primary screen (AID 1508626;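 active means luciferase signal above three times the same-plate solvent-only control wells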;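 further: luciferase driven by Gal4-ERK5 fusion binding five Gal4 sites before minimal TATA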); conditions: HeLa Gal4-ERK5 transactivation, 18 h, at 5 µM, stronger effect = higher value
# Mitogen-activated protein kinase 7 (Homo sapiens), sequence (Q13164 whole entry, looked up, the tested form may be a part): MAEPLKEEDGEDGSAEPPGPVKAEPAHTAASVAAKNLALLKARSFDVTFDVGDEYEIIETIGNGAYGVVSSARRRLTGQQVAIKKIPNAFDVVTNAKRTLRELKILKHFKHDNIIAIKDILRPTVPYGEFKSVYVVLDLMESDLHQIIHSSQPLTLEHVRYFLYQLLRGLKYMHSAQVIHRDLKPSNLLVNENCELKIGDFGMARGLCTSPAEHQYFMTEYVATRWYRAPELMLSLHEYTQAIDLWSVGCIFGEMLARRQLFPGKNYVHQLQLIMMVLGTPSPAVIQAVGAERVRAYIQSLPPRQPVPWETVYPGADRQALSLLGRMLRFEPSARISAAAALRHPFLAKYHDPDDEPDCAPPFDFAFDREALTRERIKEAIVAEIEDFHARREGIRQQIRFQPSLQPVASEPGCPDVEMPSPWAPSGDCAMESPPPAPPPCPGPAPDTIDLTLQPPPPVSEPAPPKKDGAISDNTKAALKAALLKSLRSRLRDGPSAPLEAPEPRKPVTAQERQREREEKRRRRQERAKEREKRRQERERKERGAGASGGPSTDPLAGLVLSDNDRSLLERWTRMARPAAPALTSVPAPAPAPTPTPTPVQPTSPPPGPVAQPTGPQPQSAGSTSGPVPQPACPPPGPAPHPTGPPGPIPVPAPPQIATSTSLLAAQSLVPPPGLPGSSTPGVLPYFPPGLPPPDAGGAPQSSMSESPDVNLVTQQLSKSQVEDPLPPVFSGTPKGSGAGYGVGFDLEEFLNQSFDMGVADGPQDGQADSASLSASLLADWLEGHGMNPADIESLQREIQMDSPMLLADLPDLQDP
# [17] = galactose survival enhancers in mitochondrial complex I cybrids – cell-based, galactose medium, ATP luminescence, primary screen (AID 1645843;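 active means z-score of at least 1.8 in each of two replicates, scored against plate mean and spread of sample wells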;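 further: positive z means more ATP and so rescue of galactose-driven cybrid death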); conditions: complex I mutant cybrid cells, 72 h, stronger effect = higher value
# [18] = rescue of PC12 cells from polyQ htt toxicity – LDH release (AID 1610); conditions: PC12 mutant huntingtin toxicity, final LDH at 4 uM, stronger effect = lower value
# [19] = P. berghei load reduction in hepatocytes – cell-based, HepG2, luciferase luminescence, HepG2 viability, primary screen (AID 624349; in the data active means parasite load remaining mostly below about 12%, no sharp cut-off; inactive means mostly above about 10%;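 further: 100% = mean of DMSO negative control wells on the same plate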); conditions: P. berghei liver stage in HepG2, luciferase luminescence, concentration not given here; parasite load remaining: stronger effect = lower value; viability: measured here: HepG2 viability without parasites
# [20] = MELAS cybrid and Rieske KO viability enhancers – cell-based, MELAS cybrids, Rieske KO mouse fibroblasts, CellTiter-Glo, primary screen (AID 1508586;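 active means mean z-score across replicates of 1.96 or higher in either the MELAS or the Rieske mutant cell line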;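 further: z relative to plate mean and SD of compound and empty wells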); conditions: low glucose
# [21] = stronger effect = lower value, cell number ratio, induced over uninduced
# [22] = measured here: relative caspase fold change +Dox/-Dox
# [23] = measured here: total cells with miR-34 induction, stronger effect = lower value
# [24] = measured here: total cells without miR-34 induction
compound,measurement,setting,value
N[C@@H](Cc1c[nH]c2ccccc12)C(=O)O,inhibition,[1],8.74%
same,score,[2],1.61
same,rescue above control,[3],-5.37
same,cytochrome c release ratio,[4],0.96
same,inhibition of aggregation,[5],63.4%
same,glutamate uptake change,[6],-7.55%
same,inclusion score,[7],2
same,aggregation suppression score,[8],1.04
same,period change,[9],0.11 h (inactive)
same,inhibition,[10],2% (inactive)
same,fluorescence ratio (interference),[11],1 (inactive)
same,inhibition,[12],3.98% (inactive)
same,fold change,[13]; [21],0.995 (inactive)
same,fold change,[13]; [22],0.835
same,cell count,[13]; [23],9660
same,cell count,[13]; [24],9710
same,outcome,[14],inactive
same,remaining NAD,[15],10 nM (inactive)
same,luciferase signal,[16],136 AU (inactive)
same,z-score,[17],0.315 (inactive)
O=C(O)c1cc2cc(Cc3cccnc3)ccc2o1,inhibition,[1],22.5%
same,score,[2],1.36
same,rescue above control,[3],-5.98
same,cytochrome c release ratio,[4],1.03
same,inhibition of aggregation,[5],1.59%
same,normalised LDH release,[18],1.48
same,glutamate uptake change,[6],-0.47%
same,inclusion score,[7],2
same,aggregation suppression score,[8],1.23
same,period change,[9],0.065 h (inactive)
same,parasite load remaining,[19],124% (inactive)
same,viability,[19],73.4%
same,inhibition,[10],-2% (inactive)
same,fluorescence ratio (interference),[11],1 (inactive)
same,inhibition,[12],4.63% (inactive)
same,fold change,[13]; [21],0.956 (inactive) and 0.926 (inactive)
same,fold change,[13]; [22],0.671 and 1.19
same,cell count,[13]; [23],10100 and 5310
same,cell count,[13]; [24],10600 and 5730
same,outcome,[14],inactive
same,z-score,[17],0.16 (inactive)
CSC(N)=NCCC[C@H](N)C(=O)O,period change,[9],0.125 h (inactive)
same,inhibition,[10],-3% (inactive)
same,fluorescence ratio (interference),[11],1 (inactive)
same,inhibition,[12],-13.5% (inactive)
same,fold change,[13]; [21],1.1 (inactive) and 0.994 (inactive)
same,fold change,[13]; [22],0.973 and 0.749
same,cell count,[13]; [23],11000 and 6220
same,cell count,[13]; [24],10000 and 6260
same,outcome,[14],inactive
same,z-score,[17],0.215 (inactive)
CN(C)c1nc(N)c(C(=O)N=C(N)N)nc1Cl,period change,[9],-0.18 h (inactive)
same,inhibition,[10],-2% (inactive)
same,fluorescence ratio (interference),[11],1 (inactive)
same,inhibition,[12],11.7% (inactive)
same,fold change,[13]; [21],1.07 (inactive)
same,fold change,[13]; [22],1.7
same,cell count,[13]; [23],10400
same,cell count,[13]; [24],9710
same,outcome,[14],inactive
same,z-score,[17],0.335 (inactive)
CC(=O)O[C@H]1C(=O)[C@@]2(C)[C@H]([C@H](OC(=O)c3ccccc3)[C@]3(O)C[C@H](OC(=O)[C@H](O)[C@@H](NC(=O)c4ccccc4)c4ccccc4)C(C)=C1C3(C)C)[C@]1(OC(C)=O)CO[C@@H]1C[C@@H]2O,parasite load remaining,[19],52.9% (inactive) and 35% (inactive)
same,viability,[19],43.2% and 79%
same,inhibition,[12],17.9% (inactive)
same,fold change,[13]; [21],0.873 (inactive) and 1.02 (inactive)
same,fold change,[13]; [22],1.16 and 1.19
same,cell count,[13]; [23],1550 and 2180
same,cell count,[13]; [24],1780 and 2140
same,z-score,"[20]; MELAS cybrid survival, CellTiter-Glo 48 h, stronger effect = higher value",-1.19 (inactive) and -2.08 (inactive)
same,z-score,"[20]; Rieske KO mouse fibroblast survival, CellTiter-Glo 72 h",0.25 and 0.578
same,remaining NAD,[15],10 nM (inactive)
same,luciferase signal,[16],36 AU (inactive)
same,z-score,[17],-0.295 (inactive)
